Measured values as given in PubChem BioAssay (EPA / NIEHS).
“And” between values parts separate entries of the source, which are not always exact repeats. Equal entries are not always repeated. A structure can be active in one record and inactive in another. The source made the active and inactive calls. How the source made its calls: active means hit-call score of the fitted dose curve at least 0.9, where 1 is the maximum; inactive means score below 0.9.

Experiments:
[1] = ATG_EGR_CIS: Attagene CIS-FACTORIAL HepG2 Assay for human Early Growth Response 1 (EGR1) (AID 2282938); settings: HepG2 Attagene CIS-FACTORIAL EGR reporter mRNA; actives raise or lower the signal
Summary of the method: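 Endogenous TF activity in HepG2 liver cells was gauged through cis-promoter reporter constructs transiently transfected. After 24 h dosing, reporter mRNA was quantified by RT-PCR and capillary electrophoresis, and curves fitted in both directions versus DMSO.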

[2] = ATG_M_19_CIS: Attagene CIS-FACTORIAL HepG2 Assay for M19 Transcription Factor (Internal Marker) (AID 2282939); settings: HepG2 Attagene CIS-FACTORIAL M19 internal marker reporter; actives raise or lower the signal
Summary of the method: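 HepG2 cells transiently transfected with cis-regulated multiple reporter transcription units were dosed for 24 h; reporter mRNA was quantified by RT-PCR, 6-FAM primer-extension labelling, HpaI digestion and capillary electrophoresis, with bidirectional fitting against DMSO baseline.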

[3] = ATG_ERE_CIS: Attagene CIS-FACTORIAL HepG2 Assay for Estrogen Response Element (ERE) (AID 2282940); settings: HepG2 ERE cis-reporter, Attagene RNA transcript; actives raise or lower the signal
Summary of the method: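 HepG2 cells transiently transfected with cis-promoter-driven multiplexed reporter transcription units report endogenous TF activity. After 24 h compound exposure, reporter mRNA is quantified by RT-PCR with capillary electrophoresis fluorescence; bidirectional fitting versus DMSO baseline.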

[4] = ATG_Ets_CIS: Attagene CIS-FACTORIAL HepG2 Assay for human Erythroblast Transformation Specific (ETS) (AID 2282941); settings: HepG2 ETS cis-reporter transcription; AC50: actives raise or lower the signal unless noted; outcome: actives raise or lower the signal unless noted
Summary of the method: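 Endogenous transcription factor activity read as reporter mRNA via RT-PCR and capillary electrophoresis, with gain or loss fitted bidirectionally against DMSO. Human HepG2 liver cells, transiently transfected CIS reporter constructs, 24 h exposure.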

[5] = biological target: Hepatocyte nuclear factor 3-beta (Homo sapiens) (UniProt Q9Y261); experiment: ATG_FoxA2_CIS: Attagene CIS-FACTORIAL HepG2 Assay for human Forkhead box A2 (FOXA2) (AID 2282942); settings: HepG2 cis-reporter transcription factor activity, 24 h; actives raise or lower the signal
Hepatocyte nuclear factor 3-beta (Homo sapiens), sequence (Q9Y261 whole entry, looked up): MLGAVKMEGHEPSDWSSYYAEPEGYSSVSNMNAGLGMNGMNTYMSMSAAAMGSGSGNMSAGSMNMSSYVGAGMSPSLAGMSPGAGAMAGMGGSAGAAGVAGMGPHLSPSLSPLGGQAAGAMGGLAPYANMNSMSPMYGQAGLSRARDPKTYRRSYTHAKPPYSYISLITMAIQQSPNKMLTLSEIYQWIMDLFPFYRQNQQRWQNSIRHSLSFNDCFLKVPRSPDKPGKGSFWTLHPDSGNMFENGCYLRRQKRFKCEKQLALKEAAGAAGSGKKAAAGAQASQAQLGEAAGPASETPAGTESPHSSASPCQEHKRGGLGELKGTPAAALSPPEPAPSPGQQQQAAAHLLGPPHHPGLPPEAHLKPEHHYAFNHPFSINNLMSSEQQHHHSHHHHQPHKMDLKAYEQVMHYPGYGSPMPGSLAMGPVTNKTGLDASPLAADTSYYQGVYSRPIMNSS
Summary of the method: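 Endogenous transcription factor activity was read in HepG2 cells carrying transiently transfected cis-promoter reporter units. After 24 h dosing, reporter mRNA was quantified by RT-PCR and capillary electrophoresis, and values fitted bidirectionally versus DMSO.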

[6] = ATG_GATA_CIS: Attagene CIS-FACTORIAL HepG2 Assay for human GATA Binding Protein (AID 2282944); settings: HepG2 GATA cis-element reporter, Attagene multiplex mRNA; actives raise or lower the signal
Summary of the method: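 HepG2 cells transiently transfected with multiplexed cis-element reporter units reflecting endogenous transcription factor activity; reporter mRNA measured after 24 h dosing by RT-PCR, 6-FAM labeling, HpaI digestion and capillary electrophoresis. Bidirectional fitting versus DMSO baseline.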

[7] = ATG_GLI_CIS: Attagene CIS-FACTORIAL HepG2 Assay for human Zinc Finger Protein GLI1 (AID 2282945); settings: HepG2, Attagene cis-factorial reporter mRNA, GLI element; actives raise or lower the signal
Summary of the method: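 Bidirectional curve fits relative to DMSO, using reporter mRNA levels from RT-PCR plus capillary electrophoresis. Cells were HepG2 transiently carrying cis-regulated reporter constructs, harvested 24 h after dosing.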

[8] = biological target: Bile acid receptor (Homo sapiens) (UniProt Q96RI1); experiment: ATG_IR1_CIS: Attagene CIS-FACTORIAL HepG2 Assay for human Nuclear Receptor Subfamily 1 Group H Member 4 (NR1H4), IR1 submotif (AID 2282946); settings: IR1 reporter transcription, actives raise or lower the signal
Bile acid receptor (Homo sapiens), sequence (Q96RI1 whole entry, looked up): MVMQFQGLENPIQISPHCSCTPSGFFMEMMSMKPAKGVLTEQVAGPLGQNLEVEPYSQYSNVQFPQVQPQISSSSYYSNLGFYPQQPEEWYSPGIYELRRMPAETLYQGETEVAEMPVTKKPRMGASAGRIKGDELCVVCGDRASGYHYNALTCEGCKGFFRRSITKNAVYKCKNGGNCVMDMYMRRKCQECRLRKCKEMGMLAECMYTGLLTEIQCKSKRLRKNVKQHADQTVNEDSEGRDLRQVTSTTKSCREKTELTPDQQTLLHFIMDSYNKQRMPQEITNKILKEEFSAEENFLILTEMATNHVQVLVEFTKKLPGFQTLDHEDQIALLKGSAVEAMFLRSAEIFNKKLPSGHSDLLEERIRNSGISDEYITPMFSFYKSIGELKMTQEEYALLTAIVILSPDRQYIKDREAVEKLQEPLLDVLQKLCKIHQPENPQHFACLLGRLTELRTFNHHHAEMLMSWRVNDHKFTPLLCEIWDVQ
Summary of the method: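 HepG2 cells transiently transfected with multiplexed cis-element reporter units read endogenous transcription factor activity. After 24 h compound exposure, reporter mRNA was quantified by RT-PCR, fluorescent labelling, HpaI digestion and capillary electrophoresis; bidirectional fitting versus DMSO baseline.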

[9] = ATG_GRE_CIS: Attagene CIS-FACTORIAL HepG2 Assay for human Glucocorticoid Response Elements (GRE) (AID 2282947); settings: HepG2 GRE cis-reporter, Attagene multiplex mRNA; AC50: actives raise or lower the signal unless noted; outcome: actives raise or lower the signal unless noted
Summary of the method: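 Multiplexed cis-reporter mRNA induction, HepG2, 24 h post-dose. RT-PCR, FAM-labelled, HpaI-digested amplicons by CE. Bidirectional fit vs DMSO.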

[10] = ATG_ISRE_CIS: Attagene CIS-FACTORIAL HepG2 Assay for human Interferon Regulatory Factor 1 (IRF1) binding to an Interferon-Stimulated Response Element (ISRE) (AID 2282948); settings: HepG2 ISRE cis-reporter (Attagene), mRNA transcription readout; actives raise or lower the signal
Summary of the method: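 Endogenous transcription factor activity read as reporter transcript abundance via RT-PCR and capillary electrophoresis. HepG2 cells transiently transfected, 24 h chemical exposure. Gain or loss fitted against DMSO baseline.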

[11] = ATG_M_32_CIS: Attagene CIS-FACTORIAL HepG2 Assay for M32 Transcription Factor (Internal Marker) (AID 2282949); settings: HepG2 Attagene cis-factorial M32 reporter, mRNA; actives raise or lower the signal;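 further: background control marker of the multiplexed CIS panel rather than a real target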
Summary of the method: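 Transient MRTU transfection of HepG2; 24 h compound treatment; TriZol RNA, oligo(dT) RT, reporter PCR, 6-FAM primer extension, HpaI cut, CE. Gain/loss of signal vs DMSO.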

[12] = ATG_M_06_CIS: Attagene CIS-FACTORIAL HepG2 Assay for M06 Transcription Factor (Internal Marker) (AID 2282950); settings: HepG2 Attagene CIS-FACTORIAL M06 internal marker reporter; actives raise or lower the signal
Summary of the method: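 HepG2 cells transiently transfected with cis-regulated multiple reporter transcription units were exposed to chemical for 24 h; reporter mRNA was quantified by RT-PCR, 6-FAM primer labelling, HpaI digestion and capillary electrophoresis, fitted bidirectionally against DMSO.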

[13] = biological target: Hypoxia-inducible factor 1-alpha (Homo sapiens) (UniProt Q16665); experiment: ATG_HIF1a_CIS: Attagene CIS-FACTORIAL HepG2 Assay for human Hypoxia Inducible Factor 1 (HIF1A) (AID 2282951); settings: HepG2 Attagene cis-factorial HIF1a reporter transcription; actives raise or lower the signal
Hypoxia-inducible factor 1-alpha (Homo sapiens), sequence (Q16665 whole entry, looked up): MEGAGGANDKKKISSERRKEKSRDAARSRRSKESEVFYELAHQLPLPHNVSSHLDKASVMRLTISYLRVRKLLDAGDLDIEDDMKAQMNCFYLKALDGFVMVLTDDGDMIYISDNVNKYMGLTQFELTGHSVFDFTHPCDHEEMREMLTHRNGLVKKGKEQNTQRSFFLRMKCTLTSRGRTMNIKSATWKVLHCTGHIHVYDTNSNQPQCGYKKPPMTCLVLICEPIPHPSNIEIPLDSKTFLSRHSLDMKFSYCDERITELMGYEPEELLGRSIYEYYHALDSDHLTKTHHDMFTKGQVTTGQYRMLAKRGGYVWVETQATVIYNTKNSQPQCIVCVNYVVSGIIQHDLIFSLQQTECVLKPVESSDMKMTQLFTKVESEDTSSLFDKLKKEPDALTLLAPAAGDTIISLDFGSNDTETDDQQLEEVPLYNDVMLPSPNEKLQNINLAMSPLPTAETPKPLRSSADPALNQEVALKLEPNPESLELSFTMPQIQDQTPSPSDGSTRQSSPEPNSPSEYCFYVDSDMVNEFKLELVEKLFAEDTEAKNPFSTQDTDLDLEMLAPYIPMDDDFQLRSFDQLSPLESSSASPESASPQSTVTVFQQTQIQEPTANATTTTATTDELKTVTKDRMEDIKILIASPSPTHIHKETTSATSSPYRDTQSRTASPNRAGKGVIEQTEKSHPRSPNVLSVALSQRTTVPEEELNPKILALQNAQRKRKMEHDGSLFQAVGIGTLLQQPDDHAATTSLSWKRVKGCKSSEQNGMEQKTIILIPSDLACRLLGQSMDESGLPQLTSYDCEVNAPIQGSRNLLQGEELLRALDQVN
Summary of the method: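 Measures endogenous transcription-factor activity through cis-regulated reporter mRNA in HepG2. Cells dosed 24 h; transcripts quantified by RT-PCR with 6-FAM-labelled products separated by capillary electrophoresis; DMSO serves as negative control.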

[14] = biological target: Hepatocyte nuclear factor 6 (Homo sapiens) (UniProt Q9UBC0); experiment: ATG_HNF6_CIS: Attagene CIS-FACTORIAL HepG2 Assay for human Hepatocyte Nuclear Factor 6 (HNF6) (AID 2282952); settings: HepG2 Attagene cis-factorial HNF6 reporter transcription; actives raise or lower the signal
Hepatocyte nuclear factor 6 (Homo sapiens), sequence (Q9UBC0 whole entry, looked up, the tested form may be a part): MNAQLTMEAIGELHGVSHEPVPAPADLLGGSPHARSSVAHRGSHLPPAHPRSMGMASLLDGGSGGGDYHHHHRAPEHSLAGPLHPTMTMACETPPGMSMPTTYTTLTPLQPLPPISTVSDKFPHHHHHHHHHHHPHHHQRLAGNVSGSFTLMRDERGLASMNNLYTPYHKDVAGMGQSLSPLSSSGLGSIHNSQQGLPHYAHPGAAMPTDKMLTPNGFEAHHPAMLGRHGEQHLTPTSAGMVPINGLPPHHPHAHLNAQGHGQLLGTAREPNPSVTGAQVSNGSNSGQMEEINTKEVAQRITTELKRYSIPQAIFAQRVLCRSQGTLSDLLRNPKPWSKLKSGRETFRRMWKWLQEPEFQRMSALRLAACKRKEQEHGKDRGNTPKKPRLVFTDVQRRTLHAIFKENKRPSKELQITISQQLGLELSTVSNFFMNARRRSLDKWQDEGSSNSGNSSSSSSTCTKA
Summary of the method: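 Twenty-four-hour chemical treatment of reporter-transfected HepG2 cells precedes RNA isolation, DNase-treated reverse transcription and PCR of reporter sequences. Labelled fragments are sized by capillary electrophoresis and fitted bidirectionally versus DMSO.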

[15] = biological target: Heat shock factor protein 1 (Homo sapiens) (UniProt Q00613); experiment: ATG_HSE_CIS: Attagene CIS-FACTORIAL HepG2 Assay for human Heat Shock Transcription Factor 1 (HSE) (AID 2282953); settings: HepG2 HSE cis-reporter, Attagene RNA transcription; actives raise or lower the signal
Heat shock factor protein 1 (Homo sapiens), sequence (Q00613 whole entry, looked up): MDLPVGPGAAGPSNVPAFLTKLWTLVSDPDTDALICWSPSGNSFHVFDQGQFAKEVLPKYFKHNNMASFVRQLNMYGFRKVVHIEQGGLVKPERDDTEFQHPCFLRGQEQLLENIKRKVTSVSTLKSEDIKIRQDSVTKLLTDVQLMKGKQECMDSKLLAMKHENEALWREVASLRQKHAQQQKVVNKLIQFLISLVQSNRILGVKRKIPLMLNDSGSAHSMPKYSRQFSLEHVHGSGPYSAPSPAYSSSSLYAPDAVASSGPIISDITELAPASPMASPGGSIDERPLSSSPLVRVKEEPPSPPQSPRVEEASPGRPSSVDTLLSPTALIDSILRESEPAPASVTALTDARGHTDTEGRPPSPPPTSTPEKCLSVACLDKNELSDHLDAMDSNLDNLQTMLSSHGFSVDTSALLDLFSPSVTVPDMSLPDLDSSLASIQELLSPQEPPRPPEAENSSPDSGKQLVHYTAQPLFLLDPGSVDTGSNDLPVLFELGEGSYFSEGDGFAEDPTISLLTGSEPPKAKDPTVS
Summary of the method: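 HepG2 cells transiently transfected with multiple reporter transcription units under cis-regulatory promoter control, measuring endogenous transcription factor activity. After 24 h chemical exposure, reporter mRNA quantified by RT-PCR, fluorescent labelling, HpaI digestion and capillary electrophoresis; bidirectional fit versus DMSO.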

[16] = ATG_MRE_CIS: Attagene CIS-FACTORIAL HepG2 Assay for human Metal Responsive Element (MRE) (AID 2282954); settings: HepG2 MRE cis-reporter transcription, Attagene multiplex; actives raise or lower the signal
Summary of the method: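 Multiplexed cis-reporter assay in human HepG2 liver cells, 24 h incubation with test chemical. Reporter transcripts measured by RT-PCR and capillary electrophoresis; values from bidirectional curve fitting versus DMSO.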

[17] = biological target: Paired box protein Pax-6 (Homo sapiens) (UniProt P26367); experiment: ATG_Pax6_CIS: Attagene CIS-FACTORIAL HepG2 Assay for human Paired Box 6 (PAX6) (AID 2282956); settings: HepG2 CIS-FACTORIAL PAX6 reporter transcription, RNA readout; actives raise or lower the signal
Paired box protein Pax-6 (Homo sapiens), sequence (P26367 whole entry, looked up): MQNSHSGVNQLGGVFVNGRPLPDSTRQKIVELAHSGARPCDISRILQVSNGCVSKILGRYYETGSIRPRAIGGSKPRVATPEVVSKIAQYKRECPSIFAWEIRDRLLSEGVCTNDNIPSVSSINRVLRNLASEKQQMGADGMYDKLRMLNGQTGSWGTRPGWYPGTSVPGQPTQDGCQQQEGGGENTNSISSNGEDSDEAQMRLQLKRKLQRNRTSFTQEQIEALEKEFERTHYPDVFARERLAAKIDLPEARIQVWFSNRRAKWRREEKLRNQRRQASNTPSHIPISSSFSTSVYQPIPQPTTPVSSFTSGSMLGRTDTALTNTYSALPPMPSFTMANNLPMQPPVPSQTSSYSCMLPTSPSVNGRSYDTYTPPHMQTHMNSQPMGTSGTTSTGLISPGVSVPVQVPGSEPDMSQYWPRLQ
Summary of the method: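 Read-out is reporter transcript level, measured by RT-PCR with fluorescent primer extension and capillary electrophoresis after 24 h dosing of transfected HepG2 cells. Activity in either direction fitted relative to DMSO control.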

[18] = ATG_PXRE_CIS: Attagene CIS-FACTORIAL HepG2 Assay for human Pregnane X Receptor Element (PXRE) (AID 2282957); settings: HepG2 Attagene CIS-FACTORIAL PXRE reporter, mRNA; actives raise or lower the signal
Summary of the method: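 Bidirectional activity, baselined to DMSO, derived from reporter mRNA fluorescence (RT-PCR plus capillary electrophoresis) in HepG2 cells bearing cis-promoter reporter units, 24 h exposure.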

[19] = ATG_PBREM_CIS: Attagene CIS-FACTORIAL HepG2 Assay for human Phenobarbital-responsive Enhancer Module (PBREM) (AID 2282955); settings: HepG2 PBREM cis-reporter, Attagene multiplexed transcription; actives raise or lower the signal
Summary of the method: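 Fluorescence of labelled reporter cDNA fragments, resolved by capillary electrophoresis, gives mRNA induction in transfected HepG2 cells treated for 24 h; DMSO serves as negative control and baseline.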

[20] = ATG_FoxO_CIS: Attagene CIS-FACTORIAL HepG2 Assay for human Forkhead box O (FoxO) (AID 2282943); settings: HepG2 Attagene cis-reporter, FoxO element, mRNA; actives raise or lower the signal
Summary of the method: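 Human hepatoma HepG2 cells carry transiently introduced reporter transcription units controlled by cis promoter elements. Chemical treatment lasted 24 h, and mRNA signal was compared with DMSO.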

Measured: AC50

O=C(CC(=O)C(F)(F)C(F)(F)C(F)(F)F)c1cccs1
active: [4] 12.1 µM [setting not given] | [13] 12.8 µM and 16.5 µM | [15] 86.8 µM | [16] 50 µM | [18] 12.9 µM and 12.8 µM
inactive: [1] | [2] | [3] | [5] | [6] | [7] | [8] | [9] inactive [setting not given] | [10] | [11] | [12] | [14] | [15] | [16] | [17]

Cc1cc(Cc2cc(C)cc(C(C)(C)C)c2O)c(O)c(C(C)(C)C)c1
active: [1] 100 µM | [4] 79.4 µM | [5] 128 µM | [7] 165 µM | [11] 100 µM | [13] 41.4 µM | [14] 176 µM | [19] 151 µM | [18] 0.0497 µM
inactive: [2] | [3] | [6] | [9] | [10] | [12] | [15] | [16] | [17]

O=C(Nc1ccc(Cl)c(Cl)c1)c1cc(Cl)cc(Cl)c1O
active: [1] 8.8 µM | [5] 0.502 µM | [7] 50.6 µM | [8] 52.4 µM | [10] 33.4 µM | [13] 0.378 µM | [16] 25.8 µM | [19] 1.35 µM | [17] 30.5 µM | [18] 1.49 µM
inactive: [2] | [3] | [4] | [6] | [9] | [11] | [12]

O=C(F)C(F)(F)C(F)(F)C(F)(F)C(F)F
not listed: [7] | [10] | [14] | [19]
inactive: all other assays above

N=C(N)c1ccc(OCCCCCOc2ccc(C(=N)N)cc2)cc1
active: [1] 87.5 µM | [3] 23.2 µM | [13] 113 µM | [16] 65.2 µM | [17] 101 µM | [18] 57.2 µM
inactive: [2] | [4] | [5] | [6] | [7] | [9] | [11] | [12]

CCO[Si](C)(C)OCC
not listed: [20]
inactive: all other assays above

O=C(O)c1cccc(C(=O)O)n1
not listed: [20]
inactive: all other assays above
